This passage reports growth rescue results from PubChem BioAssay AID504582 (Broad Institute, 2011).

Out of some 340,000 compounds screened, about 2,300 (0.68%) were called active. Cut-off read from the data, not from the text of the source: active = growth rescue above about 28% (passing the limit was not always enough); inconclusive = no clear call, values can overlap the other calls. The list comes from a sample in which actives are over-represented; it also holds similar structures and randomly drawn compounds.

The test is described as follows: rescue of yeast from PfHsp40 toxicity, primary screen, S. cerevisiae, ATP luminescence (AID 504582).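 Note: yeast W303a lacking pdr1 and pdr3 grown in galactose medium; growth measured after three days at 30 °C.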 The following applies: S. cerevisiae expressing PfHsp40, growth rescue, at 12.5 µM, active compounds read high.
Take `COC(=O)[C@@H]1C[C@@]2(O)[C@H](O)[C@H](O)[C@H](O)C[C@H]2N1Cc1ccc(C(C)(C)C)cc1`: the growth rescue is 29% (active).

On to `COc1ccc(C(=O)NC(=S)NC2CCCCC2)cc1`, for which the growth rescue is 0.972% (inactive).

As to `Cn1c(C(=O)OC(C(=O)NC2CCCCC2)c2ccccn2)cc2sccc21` (configuration not stated), the growth rescue was 1.92% (inactive).

Turning to `O=C(NCCCCO)C(F)(F)C(F)(F)C(F)(F)C(=O)NCCCCO`, the growth rescue is -1.94% (inactive).

As for `Cc1ccc(N2C(=O)C3N=NN(CC(=O)N4N=C(c5cccc6ccccc56)CC4c4ccccc4)C3C2=O)cc1` (configuration not stated), the growth rescue was -1.11% (inactive).

As for `O=C(Nc1ccc2ccccc2c1)/C(=C\c1ccc2c(c1)OCO2)NC(=O)c1ccco1`, the growth rescue was 0.409% (inactive).

Regarding `C/C(=N/Nc1nc(-c2ccccc2)c(CC(=O)O)s1)c1ccccc1`, the growth rescue was -0.261% (inactive).

Regarding `CC(=O)OCc1cc(=O)n(C)c(=O)n1C`, the growth rescue is -0.117% (inactive).

Consider `CCn1c(O)c2ccc(C(=O)N=NC(=O)c3cccnc3)cc2c1O`, for which the growth rescue is -1.24% (inactive).

As to `COc1ccc(N2CCN(C(=O)CNC(=O)c3ccc(C(C)(C)C)cc3)CC2)cc1`, the growth rescue was -0.643% (inactive).

As for `CCCC(C(=O)n1nc(C)cc1C)C(NS(=O)(=O)c1ccc(C)cc1)c1ccccc1` (configuration not stated), the growth rescue is 5.61% (inactive).

Consider `Nc1cccnc1Sc1ccccc1`, for which the growth rescue was -0.346% (inactive).

For `c1ccc(C(=NNc2nc3ccccc3s2)c2ccccn2)cc1`, the growth rescue was 223% (active).

`CC(Sc1nnc(-c2cccs2)n1C1CC1)C(=O)NCC1CCCO1` (configuration not stated): the growth rescue was -0.606% (inactive).

`CC(=O)c1cccc(-c2ccc(CN3C(CC(C)C)C(=O)N(Cc4cn(CC5CCCCC5)nn4)CCS3(=O)=O)cc2)c1` (configuration not stated): the growth rescue was 0.3% (inactive).

Consider `CCOc1ccccc1N(CC(=O)NC1CCCCC1)C(=O)CCCC(=O)Nc1ccccn1`, for which the growth rescue is 0.515% (inactive).

As to `CC(=NCc1ccc2c(c1)OCO2)C1=C(O)c2ccccc2C1=O`, the growth rescue is 47.2% (active).

In the case of `Cc1ccc(NC(=O)COc2ccc(/C=N\NC(=O)c3cccnc3)cc2)cc1C`, the growth rescue is -0.012% (inactive).

`COc1ccc2c(c1)CCc1c(C(=O)N3CCc4ccccc4C3)noc1-2`: the growth rescue was 182% (active).

`Cc1onc(-c2ccccc2)c1C(=O)N=C(N)c1ccc(Cl)cc1`: the growth rescue is -1% (inactive).

For the compound `CCOC(=O)c1cnc(Nc2nc3ccccc3o2)nc1CSC(=S)N1CCCCC1`, the growth rescue was -0.518% (inactive).

As for `CCC(=O)Nc1nc(C)c(C(=O)Nc2cccc(Cl)c2)s1`, the growth rescue was 68.4% (active).

For `CCOc1ccc(S(=O)(=O)n2ccnc2)c2ccccc12`, the growth rescue is -0.0665% (inactive).

With `Cc1ccccc1Nc1c([N+](=O)[O-])ccc2nonc12`, the growth rescue was -0.179% (inactive).

For the compound `CC(C)(C)c1ccc(OC2=CS(=O)(=O)c3ccccc32)cc1`, the growth rescue was 6.99% (inactive).

As to `COc1ccc(CCNc2nc(C)cc(C)n2)cc1OC`, the growth rescue is 0.933% (inactive).

As for `COc1cc(C)ccc1OCC(=O)OCC(=O)c1ccc[nH]1`, the growth rescue is 62.4% (active).

Take `COCCN(C(=O)c1ccccc1F)c1c(N)n(Cc2ccccc2)c(=O)[nH]c1=O`: the growth rescue was -0.643% (inactive).

In the case of `COc1ccc(CNC(=O)COC(=O)C2=Cc3ccccc3OC2)cc1`, the growth rescue was 0.075% (inactive).

Turning to `O=S(=O)(O)c1nc2ccccc2n1Cc1ccc(Cl)cc1Cl`, the growth rescue is 46.4% (active).

For the compound `CCC1CCCCN1CCNC(=O)c1[nH]c(C)c(C(C)=O)c1C` (configuration not stated), the growth rescue was -0.34% (inactive).

`CC12CCC(C(=O)N(NC(=O)c3ccccc3O)C1=O)C2(C)C` (configuration not stated): the growth rescue is 64.6% (active).

Consider `C/C(=N\NC(=O)c1ccc(NS(=O)(=O)c2cccs2)cc1)c1ccc2ccccc2c1`, for which the growth rescue was -0.368% (inactive).

For `COc1ccc(C2Nc3ccccc3C(=O)N2c2ccc(Cl)cc2)cc1Cn1cc([N+](=O)[O-])cn1` (configuration not stated), the growth rescue was 0.089% (inactive).

In the case of `COc1cccc(C(O)c2nc3ccccc3n2C)c1` (configuration not stated), the growth rescue was -0.645% (inactive).

Consider `O=S(=O)(NCc1ccccc1)c1ccc(S(=O)(=O)N2CCCC2)cc1`, for which the growth rescue is 0.759% (inactive).

As for `Nc1cc(N)nc(SCc2ccc(Cl)cc2)n1`, the growth rescue was 0.722% (inactive).

Take `O=C(CN1C(=O)NC2(CCCC2)C1=O)Nc1ccc(F)c(F)c1F`: the growth rescue was -0.549% (inactive).

For `COc1ccc(OC)c(C(=O)c2ccc(C(=O)N3CCN(Cc4csc(C)n4)CC3)cc2)c1`, the growth rescue is -1.18% (inactive).

Regarding `NC(=O)Cn1nc([N+](=O)[O-])nc1Oc1ccc(Br)cc1`, the growth rescue was 1.81% (inactive).

On to `O=C1c2ccccc2C(=O)N1CCC#Cc1ccc2cc(C3(O)CCCCC3)oc(=O)c2c1`, for which the growth rescue is 0.213% (inactive).

As to `Cc1ccc(NN=Nc2nc3c([nH]2)c(=O)n(C)c(=O)n3C)cc1`, the growth rescue was -0.566% (inactive).

Regarding `O=S(=O)(NC1CC1)c1ccc(Cl)cc1`, the growth rescue was -0.92% (inactive).

Consider `Cc1ccc(/C=N/NC(=O)C2=NNC(c3ccccc3)(c3ccccc3)C2)c(O)c1`, for which the growth rescue is -0.682% (inactive).

As for `Cc1cc(Cl)nc(NC(=O)Nc2cccc(Cl)c2)n1`, the growth rescue was -0.042% (inactive).

As to `Cc1cc(NC(=O)CN2CCCC(C)C2)n(-c2nc3ccccc3s2)n1` (configuration not stated), the growth rescue is -1.25% (inactive).

As to `O=C(COC(=O)CCOc1ccccc1)Nc1cc(S(=O)(=O)N2CCCCC2)ccc1Cl`, the growth rescue is 1.68% (inactive).

In the case of `CCNC(=O)c1cnn(-c2ccccc2)c1-c1ccccc1`, the growth rescue was -3.15% (inactive).

As to `C#CCOCCOCCOCCNc1nc(N2CCN(C(=O)CCCCCCCCCCNC(=O)[C@H]([C@@H](C)CC)n3cc(CCCCN=C(N)N)nn3)CC2)nc(N2CCN(C(=O)CCCCCCCCCCNC(=O)[C@H](CO)n3cc(CCCSC)nn3)CC2)n1`, the growth rescue is 29.5% (active).

With `Cc1ccc(C(NC(=O)N2CCCC2)C(Cl)(Cl)Cl)cc1F` (configuration not stated), the growth rescue is -0.492% (inactive).

For the compound `NC(=O)C1CCN(C(=O)c2cn(-c3ccccc3)nc2-c2cccnc2)CC1`, the growth rescue is -1.23% (inactive).

As for `Cc1ccc(C)c2[nH]c(=O)c(CN(Cc3cccnc3)C(=S)NCc3ccco3)cc12`, the growth rescue was 0.529% (inactive).

On to `Cc1ccc(Cc2cncc(O)c2)cc1S(=O)(=O)O`, for which the growth rescue was -2.67% (inactive).

As to `CC(=NCc1ccc2c(c1)OCO2)c1c(O)[nH]c(=O)[nH]c1=O`, the growth rescue is -0.437% (inactive).

On to `O=C(c1noc2c1CCCC2)N1CCc2ccccc2C1`, for which the growth rescue was -0.161% (inactive).

For the compound `Nc1ccccc1SC(C[N+](=O)[O-])c1ccccc1` (configuration not stated), the growth rescue is 33.7% (active).

Regarding `O=c1[nH]c2cccnc2n(CCNc2ncc(C(F)(F)F)cc2Cl)c1=O`, the growth rescue is -1.76% (inactive).

Take `CC(C)Cn1c(SCC(=O)Nc2ccc(Cl)cc2F)nc(O)cc1=O`: the growth rescue is 1.12% (inactive).

As for `CCOC(=O)c1ccccc1NC(=O)COC(=O)CCC(=O)N1CCOCC1`, the growth rescue is -0.942% (inactive).

Regarding `CCCC(NC(=O)c1ccco1)c1nc2ccccc2[nH]1` (configuration not stated), the growth rescue is -0.136% (inactive).

With `O=C(/C=N/O)Nc1ccccc1`, the growth rescue was -1.81% (inactive).

Take `CN(C)CC(O)COc1ccc(C(C)(C)c2ccc(OCC(O)CN(C)C)cc2)cc1` (configuration not stated): the growth rescue is 26.9% (active).

On to `COc1cc2c(cc1OC)C(C)N(S(=O)(=O)c1cnc(Cl)c(Cl)c1)CC2` (configuration not stated), for which the growth rescue is 1.43% (inactive).

As to `O=C1c2ccccc2C2=Nc3ccccc3SC(c3ccccc3F)C12` (configuration not stated), the growth rescue was 152% (active).

As for `O=C(CSc1n[nH]c(-c2cccnc2)n1)Nc1ccc(Cl)cc1`, the growth rescue is -2.05% (inactive).

As to `CC(C)CN(CC(C)C)C(=O)CN1c2cccc3cccc(c23)S1(=O)=O`, the growth rescue was 29.2% (active).

With `N#Cc1c(C(F)(F)F)cc(-c2cccs2)nc1N1CCCCC1`, the growth rescue is -0.0675% (inactive).

With `O=C(/C=C/c1cccc([N+](=O)[O-])c1)OCC(=O)N1CCOCC1`, the growth rescue is -0.951% (inactive).

Consider `CC(=O)N(OCc1ccc(OC(C)C)c(Cl)c1)C(C)=O`, for which the growth rescue was -0.894% (inactive).

For the compound `COC(=O)Cc1ccc(NC(=S)NCc2ccco2)cc1`, the growth rescue was -0.043% (inactive).

On to `COc1cccc(CNC(=O)C2CCCN(S(=O)(=O)N3CC(C)CC(C)C3)C2)c1` (configuration not stated), for which the growth rescue was 0.206% (inactive).

For `O=C(CCc1nnc2ccc(NCCCN3CCCC3=O)nn12)NCc1ccccc1Cl`, the growth rescue was -0.483% (inactive).

For `CCOc1ccc(NC(=O)N2CC=C(n3c(=O)[nH]c4ccccc43)CC2)cc1`, the growth rescue was -0.78% (inactive).

As to `CCOC(=O)C(C)Oc1cccc2c(=O)n(CC(=O)N3CCc4ccccc43)ccc12` (configuration not stated), the growth rescue was 92.2% (active).

For `CCNC(=O)N1CCCC(C(=O)c2ccc(-c3ccccc3)cc2)C1` (configuration not stated), the growth rescue is 173% (active).

On to `CN1CCN(c2nc(Nc3ccc(O)cc3)nc3ccccc23)CC1`, for which the growth rescue is -0.529% (inactive).

In the case of `Cn1c(CCC(=O)OCC(=O)NCc2ccccc2Cl)nc(=O)c2ccccc21`, the growth rescue was 1.08% (inactive).

On to `Cc1cccc(-c2oc3ccc(-c4ccc5c(c4)OCO5)cc3c2C#Cc2cncn2C)c1`, for which the growth rescue is 0.141% (inactive).

`COc1ccc(OCc2ccc(-c3nc4ccccc4c(=O)n3N)o2)cc1`: the growth rescue is 0.704% (inactive).

Take `Cc1nn(Cc2ccccc2Cl)c(C)c1NC(=O)Cn1nc([N+](=O)[O-])c(Cl)c1C`: the growth rescue was -0.0385% (inactive).

For the compound `CN(C)Cc1c(O)ccc2c(=O)c(-c3ccccc3Cl)coc12`, the growth rescue was -1.86% (inactive).

For `Cc1ccc(S(=O)(=O)NCC(=O)N(CC(=O)NC(C)(C)C)Cc2cccs2)cc1`, the growth rescue was -1.96% (inactive).

For `COC(=O)c1nc(NC(=O)c2ccc(C(C)(C)C)cc2)n[nH]1`, the growth rescue is 0.045% (inactive).

Consider `CCN(CC)c1ccc(/C=N/NC(=O)c2cnccn2)c(O)c1`, for which the growth rescue was 77.4% (active).

Turning to `Cn1c(=O)n(C)c2cc(C(=O)Nc3ccc(Br)cc3)ccc21`, the growth rescue is -1.51% (inactive).

For `CC1=CC(C)(C)NC(=S)N1NC(=O)c1ccccc1Cl`, the growth rescue is 0.305% (inactive).

`CC(=O)c1cccc(NC(=S)N2CCN(S(C)(=O)=O)CC2)c1`: the growth rescue is -0.215% (inactive).

As to `Oc1ccc(Br)cc1/C=N/Nc1ccccn1`, the growth rescue is 246% (active).

For the compound `O=C(/C=C/c1ccccc1)Oc1coc(CSc2ncccn2)cc1=O`, the growth rescue is 1.58% (inactive).

With `CN(C)CC1Oc2ccccc2OC1(O)c1ccccc1` (configuration not stated), the growth rescue is 472% (active).

For `Cc1cc(S(=O)(=O)NC2CCCC2)ccc1-n1cnnn1`, the growth rescue is 0.47% (inactive).

As to `CC1(C)C2CCC1(C)C(OC(=O)CCn1ccnc1)C2` (configuration not stated), the growth rescue is -1.93% (inactive).
